In all, about 190,000 compounds went through this assay and about 810 (0.43%) were called active. The list comes from a sample in which actives are over-represented; it also holds similar structures and randomly drawn compounds. Unmarked numbers belong to inactive results. No stated cut-off is given here; in the data, active means inhibition above about 50%; inactive means the rest.

In the test the target is Mannose-6-phosphate isomerase (Homo sapiens) (UniProt P34949). As to the kind of experiment: inhibitors of human PMI, primary screen, biochemical, fluorescence intensity, coupled assay (AID 1209).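 Further: plate controls were DMSO vehicle for no effect and wells lacking substrate for full effect.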 To be noted: purified PMI enzyme, at 20 µM, hits give high values.
Sequence of Mannose-6-phosphate isomerase (Homo sapiens) (P34949 whole entry, looked up): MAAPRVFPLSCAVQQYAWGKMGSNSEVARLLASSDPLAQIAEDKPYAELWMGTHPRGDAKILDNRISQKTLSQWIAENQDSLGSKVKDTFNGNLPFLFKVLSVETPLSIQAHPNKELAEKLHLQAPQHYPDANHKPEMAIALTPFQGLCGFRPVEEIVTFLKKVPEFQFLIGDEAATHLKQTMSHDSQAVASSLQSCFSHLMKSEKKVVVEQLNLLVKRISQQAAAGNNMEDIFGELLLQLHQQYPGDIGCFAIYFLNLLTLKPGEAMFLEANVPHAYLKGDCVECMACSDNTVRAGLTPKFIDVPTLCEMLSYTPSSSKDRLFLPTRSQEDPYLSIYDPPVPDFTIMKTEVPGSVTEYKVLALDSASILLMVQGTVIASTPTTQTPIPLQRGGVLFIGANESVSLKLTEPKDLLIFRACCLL
What is called inhibition is the drop in the measured response relative to a control, in per cent. On to `O=C1C=Cc2ccccc2C1=O`, for which the inhibition is 79.1% (active).

Turning to `CCN(CC)c1ccc(N=Cc2c(O)n(CCc3ccc(OC)c(OC)c3)c(=O)[nH]c2=O)cc1`, the inhibition was 50% (active).

In the case of `Cc1ccnc(-n2c(C)cc(C=C3C(=O)N(C)C(=S)N(C)C3=O)c2C)c1`, the inhibition was 23.1%.

Regarding `O=C1C(=O)c2ccccc2-c2ccccc21`, the inhibition was 25.8%.

As to `CSCCC(N=Cc1c(O)n(-c2ccc(F)cc2)c(=O)[nH]c1=O)C(=O)OC(C)(C)C` (stereo unspecified), the inhibition is 12.2%.

Regarding `CNC(=O)OCc1n(C)cc[n+]1C`, the inhibition is 20.7%.

As to `C=CCOC(=O)C1=C(C)OC(N)=C(C#N)[C@@]12C(=O)N(CC(N)=O)c1ccccc12`, the inhibition was -6.8%.

With `Nc1ccc(Cl)cc1C(=O)c1ccccc1Cl`, the inhibition was 5.4%.

In the case of `CNC(C(=O)c1ccccc1)C(OC)c1ccc(C)cc1` (stereo unspecified), the inhibition is -37.6%.

For `O=C1NC(=S)N(c2ccc(Br)cc2)C(=O)/C1=C/N1CCN(C(=O)c2ccco2)CC1`, the inhibition is 25.8%.

For the compound `Cc1ccc(N2C(=O)/C(=C/N3CCN(C(=O)c4ccco4)CC3)C(=O)NC2=S)cc1C`, the inhibition was 37.6%.

As for `CCOC(=O)c1c(C)n(Cc2ccccc2)c2ccc(OCC(O)CN3C(=O)CNC3=O)cc12` (stereo unspecified), the inhibition is 60.1% (active).

For `COc1cc2c(cc1O)C[C@H]1NCCc3cc4c(c-2c31)OCO4`, the inhibition is 6.6%.

Take `Cc1cccc(N2C(=O)/C(=C/N3CCN(C(=O)c4ccco4)CC3)C(=O)NC2=S)c1`: the inhibition is 55.5% (active).

Take `CCN(CC)c1ccc(N=Cc2c(O)n(CCC3=CCCCC3)c(=O)[nH]c2=O)cc1`: the inhibition is 24.6%.

For the compound `CCOC(=O)C(NC(=O)C(Cc1ccc(N(CCCl)CCCl)cc1)NC(C)=O)C(C)C` (stereo unspecified), the inhibition is -44.3%.

Regarding `C=CCN1C(=O)/C(=C/c2cc(C)n(-c3ccccn3)c2C)C(=O)NC1=S`, the inhibition is -25.6%.

Turning to `Cc1cc(/C=C2/C(=O)NC(=O)N(C)C2=O)c(C)n1-c1ccccc1`, the inhibition was 2.6%.

`Cc1cc(C=C2C(=O)N(C)C(=S)N(C)C2=O)c(C)n1-c1cccnc1`: the inhibition was 59.6% (active).

Take `O=C1C(=O)c2cccc3cccc1c23`: the inhibition is 17.2%.

As for `O=C(CNC(=O)c1cccc(Cl)c1)Nc1ccc(Br)cc1C(=O)c1ccccc1`, the inhibition was 17.1%.

Consider `C=CCN1C(=O)/C(=C/c2cc(C)n(-c3cccnc3)c2C)C(=O)NC1=S`, for which the inhibition is 50.2% (active).

Take `CCN(CC)P(c1n(C)cc[n+]1C)N(CC)CC`: the inhibition was 54.3% (active).

Take `CCn1cc(CN2CCCC(C(=O)c3cccc(OC)c3)C2)c(C)n1` (stereo unspecified): the inhibition is 13%.

On to `O=C(NC(=O)N1CCC2(CC1)OCCO2)c1ccc(Cl)cc1`, for which the inhibition was 10.2%.

For `Cc1cc(N2C(=O)CC(N3CCC(n4c(=O)[nH]c5ccccc54)CC3)C2=O)no1` (stereo unspecified), the inhibition is 6.9%.

On to `CS(=O)(=O)N1CCN(C(=N)N[N+](=O)[O-])CC1`, for which the inhibition is -5.1%.

On to `CCN(CC)CCCN=Cc1c(O)n(CCc2ccc(OC)c(OC)c2)c(=O)[nH]c1=O`, for which the inhibition was -10.4%.

On to `O=C(NC1(C(F)(F)F)Oc2ccc(Cl)cc2O1)N1CCC2(CC1)OCCO2` (stereo unspecified), for which the inhibition was 79.1% (active).

Turning to `CN(C)C(=O)OCc1n(C)cc[n+]1C`, the inhibition was -9.3%.

On to `Cc1ccc(NC2=NCCCS2)c(C)c1C`, for which the inhibition was 12.6%.

With `O=C(NC1(C(F)(F)F)Oc2ccccc2O1)N1CCC2(CC1)OCCO2`, the inhibition was 32.9%.

On to `Cc1cc(Oc2ccc(C(F)(F)F)cc2[N+](=O)[O-])c2c3c(c(=O)oc2c1)CCC3`, for which the inhibition is -1.9%.

As to `CCOC(=O)C1=C(C)OC(N)=C(C#N)C12C(=O)N(C)c1ccccc12` (stereo unspecified), the inhibition was 5.2%.

For `COc1cc(CN2CC3CC(C2)c2cccc(=O)n2C3)cc(OC)c1OC` (stereo unspecified), the inhibition is -1.2%.

`CCOC(=O)c1c(C)n(Cc2ccccc2)c2ccc(OCC(O)Cn3nc(C)nc3C)cc12` (stereo unspecified): the inhibition is 15.7%.

`Cc1cc(C=C2C(=O)N(C)C(=O)N(C)C2=O)c(C)n1-c1ccccc1`: the inhibition was -25.1%.

Turning to `CCOC(=O)c1c(C)n(Cc2ccccc2)c2ccc(OCC(O)Cn3nc(C)cc3C)cc12` (stereo unspecified), the inhibition is 16.3%.

For the compound `C#CCN1C(=O)C2(C(C#N)=C(N)OC(C)=C2C(=O)OCc2ccccc2)c2ccccc21` (stereo unspecified), the inhibition is 51.6% (active).

For `CC(=O)Nc1ccccc1C(=O)OCc1ccc(F)cc1`, the inhibition was 1.8%.

Consider `C/C(=N\N1CCCCC1c1cccnc1)c1c(O)n(C2CCCCC2)c(=S)[nH]c1=O` (stereo unspecified), for which the inhibition was 5.8%.

The values above are taken from PubChem BioAssay AID1209 (Sanford-Burnham Center for Chemical Genomics, 2008).
